Screening data: PubChem BioAssay, National Center for Advancing Translational Sciences (NCATS)
TCR activator: activates T cell receptor signaling; Potency, µM (doses to about 9.22 µM), hits mostly activators; primary human leukocytes, anti-CD3, IL-2 HTRF, 48 h; 330,000 tested, under 10 active
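Primary human leukocytes receive a-CD3 beads and test compound and are incubated 48 hr. Secreted IL-2 is then assayed by HTRF, measuring 665nm acceptor emission after 320nm excitation of the europium donor.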
Mito fusion yeast: blocks mitochondrial division or promotes mitochondrial fusion | S. cerevisiae fusion-defective mutant growth rescue, CellTiterGlo 48 h | Potency, µM (top dose mostly 46.1 µM), hits mostly activators | 320,000 compounds, 0.23% hits | AID 485298; further: nearly all actives have a fitted effect of over 45% in size
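S. cerevisiae fusion-defective temperature-sensitive mutants (e.g. fzo1-1, mgm1-5) grown 48 h at 37C in YPEG (ethanol/glycerol non-fermentable) medium with 23 nl compound per well; growth rescue read as CellTiterGlo luminescence.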
Chronic BCR inh: chronic active BCR signaling inhibition | ABC-DLBCL IkBa-CBG/CBR reporter, luminescence ratio, 4 h | 340,000 compounds, 0.05% hits | Potency, µM (top dose mostly 46.1 µM), hits mostly inhibitors; active means well fitted inhibition curve with a large enough effect in the signal ratio, with a control signal flat, not every such curve was filed as active; inconclusive means small, poorly fitted or top-dose-only effect, or effect the other way, or a change in a side signal; the % refers to the signal ratio
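Concentration-response series (up to 46 uM) were applied to TMD8 dual-reporter cells for 4 h at 37C with doxycycline. Green/red ratio, after filter-overlap correction, defined %Activity; red signal alone was normalised to basal cells and zero luminescence.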
IL-2 act: IL-2 activation; activation, % (series mostly up to about 46 µM); 360,000 compounds, 0.065% hits; IL-2 activation reporter assay, cell-based qHTS; stimulated with anti-CD3/CD4/CD28 beads; in transgenic mouse T cells; in the data active means activation above about 50%; inconclusive means mostly about 30% to 49%
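Using fluorescent plate cytometry, EGFP and DsRed are detected in transgenic mouse T cells stimulated 18 h at 37 degrees C with antibody-coated beads after 60 min compound pretreatment.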
BRCA1 expr up: increases BRCA1 expression; MCF7-BRCA1-FFLuc reporter, luminescence, 48 h; response scale: scaled: vehicle 0%, 10 µM genistein 100%; Potency, µM (titrated, usually from 46.1 µM), usual class: activators; 380,000 compounds, 1.1% hits; AID 624202; further: nearly all actives have a fitted effect of over 80% in size
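Using MCF7 cells harboring a BRCA1 firefly luciferase reporter, plated 2 h before compound pinning, the screen measured luminescence after 48 h incubation. Responses were normalized to DMSO and 10 microM genistein, then fitted for concentration-effect.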
PTHR1 ag: PTHR1 (human) receptor agonism. Q03431. 410,000 compounds, 0.075% hits. Potency, µM (series often up to 115 µM), usual class: activators. AID 743266. HEK293 GP2 PTHR1 cells, GloSensor cAMP luminescence, 1 h; further: nearly all actives have a fitted effect of over 55% in size
Target sequence (Q03431 whole entry, looked up): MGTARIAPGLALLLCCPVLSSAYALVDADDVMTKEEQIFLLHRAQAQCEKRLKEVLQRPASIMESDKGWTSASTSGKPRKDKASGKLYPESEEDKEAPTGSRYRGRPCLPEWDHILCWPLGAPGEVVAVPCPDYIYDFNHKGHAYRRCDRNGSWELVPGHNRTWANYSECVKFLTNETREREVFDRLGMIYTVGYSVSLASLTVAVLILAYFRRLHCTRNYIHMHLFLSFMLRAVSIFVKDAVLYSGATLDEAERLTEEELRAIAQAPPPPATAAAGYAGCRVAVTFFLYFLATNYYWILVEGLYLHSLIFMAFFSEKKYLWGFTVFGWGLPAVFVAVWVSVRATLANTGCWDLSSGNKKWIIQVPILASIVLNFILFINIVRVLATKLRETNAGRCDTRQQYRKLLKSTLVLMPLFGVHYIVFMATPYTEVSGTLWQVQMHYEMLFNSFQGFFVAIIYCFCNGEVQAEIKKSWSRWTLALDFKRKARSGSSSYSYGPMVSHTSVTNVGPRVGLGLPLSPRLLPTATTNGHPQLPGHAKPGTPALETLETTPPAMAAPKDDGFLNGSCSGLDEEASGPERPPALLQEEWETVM
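HEK-293-derived GP2 cells expressing PTHR1 and a GloSensor cAMP reporter, 3,000/well, plated overnight, given luciferin plus IBMX (each 0.5 mM as added) for 1 h at 37 °C, then compound for 1 h at 37 °C. Luminescence was read after 15 min at room temperature.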
Large screens that a line does not name were inactive; ! = not confirmed by another sample. Only some compounds are listed: those with a hit (about 1.3% of all), similar ones and a draw of the others. Unless noted, the call rests on the fitted dose curve; in most records, active means well fitted curve in the direction sought with a large enough effect; inconclusive means small, poorly fitted or top-dose-only effect, or another doubt; inactive means no such curve, though single readings can be large; an effect the other way counts as inactive or inconclusive.

Clc1ccc(-c2csc(N3CCOCC3)n2)cc1	Chronic BCR inh inconclusive, BRCA1 expr up 7.1µM
CCOC(=O)C(NC(=O)c1ccc(OC)cc1)(N1CCCC1=O)C(F)(F)F (stereo not drawn)	none
O=C1COC(c2ccccc2)C2CCCCN12 (stereo not drawn)	none
CC(=O)c1ccc(OCc2cc(C(=O)N(C)C3CCOC3)no2)cc1 (stereo not drawn)	BRCA1 expr up 13µM, PTHR1 ag inconclusive
COC(=O)C1=CO[C@@H](O[C@@H]2O[C@H](CO)[C@@H](O)[C@H](O)[C@H]2O)C2C1C=C[C@@]2(O)CO (stereo partly drawn)	none (no result: Mito fusion yeast)
C=C1C=C(C(F)F)n2ncc(C(=O)Nc3ccc(Br)cc3C(F)(F)F)c2N1	none (no result: TCR activator, Mito fusion yeast, Chronic BCR inh, IL-2 act, PTHR1 ag)
Cc1nc2ccc(C(=O)OCc3ccccc3Br)cc2nc1C	BRCA1 expr up 7.1µM
O=C(Nn1cnc2ccccc2c1=O)c1ccc(Br)cc1	none
Cn1ccnc1SCC(=O)c1ccc(OC(F)F)cc1	BRCA1 expr up inconclusive
O=C(Nc1cccc(O)c1)c1cc(-c2cccs2)on1	Chronic BCR inh inconclusive
Cc1cc(C)c2[nH]c(=O)c(CN(Cc3nnnn3C3CCCC3)C3CCCCC3)cc2c1	none
O=C(Nc1ccc(F)c(F)c1)c1cnn2c1NC(=C1CC1)C=C2C(F)(F)F	none (no result: TCR activator, Mito fusion yeast, Chronic BCR inh, IL-2 act, PTHR1 ag)
CC(=O)Nc1ccc(/C=C/c2ccnc3ccccc23)cc1[N+](=O)[O-]	none (no result: TCR activator, Mito fusion yeast, Chronic BCR inh, IL-2 act, PTHR1 ag)
COc1ccc(-c2coc3cc(O[C@@H]4O[C@H](CO)[C@@H](O)[C@H](O)[C@H]4O)c(OC)cc3c2=O)cc1	Chronic BCR inh inconclusive, BRCA1 expr up 11µM (no result: Mito fusion yeast)
CCOC(=O)/C(C#N)=C(C)/C=C1\Sc2ccccc2N1CC	BRCA1 expr up 3.2µM
CC(C)(C)C1CCC(=O)N(CCSc2ccccc2)CC1 (stereo not drawn)	Chronic BCR inh inconclusive, BRCA1 expr up 3.5µM
COC(=O)Nc1nnc(/C=C/c2ccc(OC)cc2)s1	BRCA1 expr up 11µM
O=C1c2ccccc2NC(c2ccccc2O)N1c1ccc(F)cc1 (stereo not drawn)	BRCA1 expr up 4µM
Cc1oc(-c2ccc(Cl)cc2)cc1C(=O)N1CCC1(C)C(=O)O (stereo not drawn)	BRCA1 expr up 8.9µM (no result: TCR activator, Mito fusion yeast, Chronic BCR inh)
CCN1/C(=C/c2ccc3cccc(C)c3[n+]2CC)Sc2ccccc21	Chronic BCR inh inconclusive, IL-2 act 54
O=C(NCCC1=CCCCC1)c1cc(COc2c(F)cccc2F)on1	none
Cc1ccc(NC(=O)c2ccc(Nc3ccccc3F)nc2)cc1	BRCA1 expr up 8.9µM
Cc1cccc(C)c1NC(=O)C(c1cccc2ccccc12)n1c(=O)c(-c2cc3ccccc3[nH]2)nc2ccccc21 (stereo not drawn)	none (no result: TCR activator, Mito fusion yeast, Chronic BCR inh, BRCA1 expr up)
COc1ccc(-c2cc(C(=O)Nc3cccc(Cl)c3)no2)cc1	Chronic BCR inh inconclusive, BRCA1 expr up 3.2µM
O=C(Nc1ncc(Cc2cccc(C(F)(F)F)c2)s1)C1CCCO1 (stereo not drawn)	Chronic BCR inh inconclusive
COc1cc2c3nnc(-c4ccc(F)cc4)c-3cn(Cc3ccc(C)cc3)c2cc1OC	IL-2 act 349
Cc1cnc(C(=O)OCC(=O)c2c[nH]c3ccccc23)cn1	none
CC(=O)N1N=C(c2ccc(C)cc2)OC1c1ccc(Br)cc1 (stereo not drawn)	Chronic BCR inh inconclusive, BRCA1 expr up 13µM
Cc1ccc(SCCN2CCC(C)CCC2=O)cc1 (stereo not drawn)	BRCA1 expr up 8.9µM
O=c1cc(-c2ccccc2)oc2ccc(O)cc12	BRCA1 expr up 2.8µM
Clc1ccccc1C(c1ccccc1)(c1ccccc1)n1ccnc1	Mito fusion yeast 0.52µM!, Chronic BCR inh inconclusive
CCCN(CC1CC1)c1nc(C)nc(Nc2c(Cl)cc(Cl)cc2Cl)c1Cl	Mito fusion yeast 15µM (no result: Chronic BCR inh)
CCCc1cc(C(=O)Nc2cccnc2Cl)no1	none
O=C(/C=C/c1ccc(O)c(O)c1)c1ccccc1O	Chronic BCR inh inconclusive
Cc1cccc(C)c1NC(=O)c1c[nH]c2ccccc12	Chronic BCR inh inconclusive, BRCA1 expr up 3.5µM
